Bioassay records as filed in PubChem.
Hits are enriched below; roughly 22% of the tested compounds scored in any of these assays.
CYP2C9 inh: human CYP2C9 inhibition | AID 777 | P11712 | CYP2C9 Supersomes, luciferin-H conversion, luminescence | 20% of 96,000 active | inhibition, % at 5 µM;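 active = blocking of liver enzyme CYP2C9 beyond about 50% at 5 µM, limit read from the data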
Target sequence (P11712 whole entry, looked up): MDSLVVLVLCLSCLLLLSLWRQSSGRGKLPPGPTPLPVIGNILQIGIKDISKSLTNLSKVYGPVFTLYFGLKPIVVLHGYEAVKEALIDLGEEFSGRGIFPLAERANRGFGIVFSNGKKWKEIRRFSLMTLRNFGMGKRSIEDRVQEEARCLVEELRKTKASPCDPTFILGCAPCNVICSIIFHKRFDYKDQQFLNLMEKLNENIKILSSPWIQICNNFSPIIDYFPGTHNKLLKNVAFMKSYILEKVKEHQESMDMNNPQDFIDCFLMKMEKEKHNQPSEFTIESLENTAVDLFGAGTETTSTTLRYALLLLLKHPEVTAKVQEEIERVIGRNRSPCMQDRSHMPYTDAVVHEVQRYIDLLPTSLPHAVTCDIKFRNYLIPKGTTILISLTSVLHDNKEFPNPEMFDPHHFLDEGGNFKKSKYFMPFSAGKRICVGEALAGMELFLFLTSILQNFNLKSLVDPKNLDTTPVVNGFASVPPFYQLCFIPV
CYP2C9 act: CYP2C9 (human) activation; P11712; recombinant CYP2C9, luciferin-H conversion, luminescence; stronger effect = higher value; factor 1 = untreated enzyme, 0 = blocked; activation factor at 5 µM; 1.4% of 96,000 active; AID 1024;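 active = activation factor of 2 or more for CYP2C9 at a 5 µM dose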;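 also: 0 = sulfaphenazole-blocked wells and 1 = vehicle-only wells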
CYP2C19 inhib: blocks human cytochrome P450 2C19; P33261; CYP2C19 Supersomes, luciferin-H EGE luminescence, 30 min; inhibition, % at 5 µM; 21% of 96,000 active; AID 778;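 active = CYP2C19 inhibition above a set limit at 5 µM in the primary screen, cut at about 50% in these data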;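 also: plate controls were negative control wells for no effect and 2.5 mM tranylcypromine positive control for full effect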
CYP2C19 activ: increases human CYP2C19 enzyme activity; recombinant CYP2C19, luciferin-H EGE luminescence; stronger effect = higher value; 0 = fully inhibited enzyme, 1 = untreated enzyme; activation factor at 5 µM; 96,000 tested, under 10 active;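 active = activation factor of at least 2 at 5 µM in the primary screen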;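 also: 0 = wells with 2.5 mM tranylcypromine and 1 = vehicle-only wells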
Measles CPE: protection of cells from measles virus | Measles virus-infected cells, CPE protection, absorbance | protection (pct of control), % at 4 µM | 1.5% of 140,000 active; in the data active = protection mostly above about 24%, no sharp cut-off; inactive = mostly below about 26%
Starred values were filed as active, the others as inactive; . = no result given.

SMILES	CYP2C9 inh	CYP2C9 act	CYP2C19 inhib	CYP2C19 activ	Measles CPE
CCN(c1ccccc1)S(=O)(=O)c1ccc2[nH]cc(C(=O)N3CCOCC3)c(=O)c2c1	20	0.8	-9	1.1	12
COc1ccc(C2=NCN(c3ccc(C)cc3)C(=S)N2)cc1	-8	1.1	-15	1.1	12
COC(=O)c1cc(NC(=O)C2CC=CCC2C(=O)O)cc(C(=O)OC)c1 (configuration not stated)	38	0.6	-5	1	9
CN(C(=O)c1ccc2c(c1)OCO2)C1(C(=O)NC2CCCC2)CCCCC1	33	0.7	9	0.9	22
CCOC(=O)COc1ccc(Oc2nc(C)cc(OC)n2)nn1	-14	1.1	-7	1.1	5
O=C(CSc1nc2ccccc2c(=O)n1NC(=O)c1ccccc1)c1ccc(Cl)cc1	78*	0.2	46	0.5	7
CC1=CC(C)(C(Cl)Cl)C(C)=CC1=O (configuration not stated)	.	.	.	.	4
CCOC(=O)c1c(C)n(OCc2ccccc2)c2ccc3nonc3c12	60*	0.4	-3	1	26
CCC(c1nnnn1C1CCCCC1)N(Cc1ccco1)Cc1cc2ccc(OC)cc2[nH]c1=O (configuration not stated)	84*	0.2	95*	0	6
O=S(=O)(Nc1nc2ccccc2nc1Cl)c1ccc(Cl)cc1	.	.	.	.	12
Cc1ccc(C2=[N+]([O-])C3(CCCCC/C3=N\NC(N)=O)N(O)C2(C)C)o1 (configuration not stated)	0	1	1	1	1
CCOC(=O)Cc1csc(NC(=O)c2ccc(Br)o2)n1	60*	0.4	45	0.6	6
O=C1[C@@H]2C(Cc3ccc(O)cc3)NC3(C(=O)Nc4ccc(F)cc43)[C@@H]2C(=O)N1c1ccccc1 (some centres not stated)	26	0.7	7	0.9	3
CC(=O)c1sc(Nc2nc(C)cc(C)n2)nc1C	73*	0.3	15	0.9	13
CCn1c(SCC(=O)Nc2nc(-c3ccc(C)cc3)cs2)nnc1-c1ccccc1O	72*	0.3	57*	0.4	32*
COc1ccc(-c2csc(NC(=O)c3ccccc3NS(=O)(=O)c3ccc(C)cc3)n2)cc1	.	.	.	.	8
O=C(CCN1C(=O)c2ccccc2C1=O)OCn1nnc2ccccc2c1=O	-26	1.3	-3	1	13
COc1ccc(N(CC(=O)NCc2ccco2)S(C)(=O)=O)cc1Cl	-20	1.2	66*	0.3	10
Cn1c(=O)cc(SCC(=O)N2CCN(c3ccccc3)CC2)c2ccccc21	-43	1.4	51*	0.5	3
O=C(c1cc(-c2ccccc2)on1)N1CCCC1	-22	1.2	11	0.9	19
Cc1ccc(C23CC4CC(CC(NC(=O)N5CCN(C)CC5)(C4)C2)C3)cc1	30	0.7	36	0.6	4
Cc1ccc(-c2cc(C(=O)N3CCN(C(=O)c4ccco4)CC3)no2)cc1	54*	0.5	78*	0.2	10
Cn1c(Cn2nnc3ccccc32)nnc1SCC(=O)N1c2ccccc2Sc2ccccc21	52*	0.5	33	0.7	4
CC(NC(=O)c1ccccc1Cl)C(=O)O (configuration not stated)	12	0.9	-8	1.1	7
Cc1cc(Cl)ccc1Oc1ncc(CN2CCN(c3ccccc3)CC2)s1	6	0.9	3	1	7
SMILES	CYP2C9 inh	CYP2C9 act	CYP2C19 inhib	CYP2C19 activ	Measles CPE
O=S(=O)(Nc1ccccc1F)c1ccc2nsnc2c1	38	0.6	63*	0.4	18
COc1ccc(CNC(=O)C2COc3ccccc3O2)c(OC)c1 (configuration not stated)	5	0.9	78*	0.2	15
Cc1cccc(N2CCN(C(=O)CS(=O)(=O)Cc3nc(-c4ccccc4F)oc3C)CC2C)c1 (configuration not stated)	87*	0.1	56*	0.4	8
CC(=O)c1cc(Cc2csc(C(C)=O)c2)cs1	35	0.6	62*	0.4	.
CC(C)Cc1nnc(NS(=O)(=O)c2ccc(Cl)cc2)s1	70*	0.3	9	0.9	12
C=CCn1c(SCC(=O)N2CCc3ccccc3C2)nnc1-c1ccncc1	.	.	.	.	16
CCOC(=O)c1c(N)sc(N)c1C(=O)OCC	.	.	.	.	17
Oc1ccc(/C=N/n2c3ccccc3c3ccccc32)cc1	73*	0.3	20	0.8	0
